# Rows were chosen to be rich in hits. Some 1.8% of all compounds tested hit in one or more screens of this group.
# rTrxR1 inhibitor – rat TrxR1 inhibition | O89049 | recombinant rTrxR1, NADPH fluorescence consumption, selenite substrate | Potency, µM (doses to about 114 µM), for the others: at the top dose activity change, negative = inhibition, hits mostly inhibitors | 390,000 compounds, 1% hits | AID 588453; note: % is set by controls: 0 for no effect and ±100 for the full control effect; nearly all actives have a fitted effect of over 65% in size
#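 Rat TrxR1 (90 nM in the dispensed reagent) was pre-reduced with 400 uM NADPH for 5 min at room temperature, then incubated with compound for 15 min. After 400 uM selenite was added, NADPH fluorescence (Ex 340/Em 450 nm) was followed for 8 min.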
# Vif-A3G inh – Vif-A3G binding inhibition; Q9HC16; HeLa A3G-eYFP + Vif (tagged APOBEC3G with the HIV-1 protein that degrades it), YFP fluorescence, overnight; Potency, µM (top dose mostly 46.1 µM), for the others: at the highest dose activity, negative = active, actives largely listed as inhibitors; 410,000 compounds, 0.076% hits; AID 602310; note: % is set by controls: 0 for no effect and ±100 for the full control effect; nearly all actives have a fitted effect of over 60% in size
# Target sequence (Q9HC16 whole entry, looked up): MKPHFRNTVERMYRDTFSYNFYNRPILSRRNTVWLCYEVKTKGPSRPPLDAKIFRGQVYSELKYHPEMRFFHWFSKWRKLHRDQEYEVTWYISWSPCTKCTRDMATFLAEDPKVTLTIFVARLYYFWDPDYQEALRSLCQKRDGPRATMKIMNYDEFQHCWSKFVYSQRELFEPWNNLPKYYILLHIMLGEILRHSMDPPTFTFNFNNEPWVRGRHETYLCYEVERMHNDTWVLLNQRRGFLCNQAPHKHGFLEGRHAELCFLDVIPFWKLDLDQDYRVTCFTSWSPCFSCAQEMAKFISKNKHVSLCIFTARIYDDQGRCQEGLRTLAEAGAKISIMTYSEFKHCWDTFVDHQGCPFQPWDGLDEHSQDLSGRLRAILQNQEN
#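 Read-out is eYFP fluorescence (Ex 488/Em 500-530) from Vif-expressing HeLa A3G-eYFP cells; more signal means A3G escaped Vif-mediated degradation. Cells plated overnight, compound pinned in, incubated overnight at 37 deg C.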
# Vif-A3F inh – inhibitors of Vif-A3F interaction | Potency, µM (doses to about 46.1 µM), for inactives: at the top dose activity, negative = active | HeLa A3F-eYFP + Vif (tagged APOBEC3F with the HIV-1 protein that degrades it), YFP fluorescence increase | 390,000 compounds, 0.2% hits | AID 602313; note: % of control where 0% means no effect; nearly all actives have a fitted effect of over 65% in size
#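 HeLa cells stably expressing A3F-eYFP plus Vif, plated and incubated overnight at 37 deg C, then exposed to compounds overnight at 37 deg C. Blocked degradation read as raised yellow fluorescence (Ex 488/Em 500-530).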
# TrxR1 substrate – is turned over as a substrate by rat TrxR1 | purified TrxR1 substrate turnover, NADPH consumption readout | Potency, µM (top dose mostly 114 µM), inactives show top-dose activity change, negative = substrate turnover | O89049 | 390,000 compounds, 0.01% hits; note: % is set by controls: 0 for no effect and ±100 for the full control effect; nearly all actives have a fitted effect of over 50% in size
#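 Rat TrxR1, dispensed at 90 nM, was prereduced with 400 uM NADPH (final) for 5 min at ~22 deg C, then incubated with compound 15 min before 400 uM selenite. A first-read NADPH fluorescence drop versus no-compound background flagged substrates.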
# VDR inh – blocks the human vitamin D receptor; VDR-SRC2-3 peptide fluorescence polarization, 2 h; P11473; 400,000 compounds, 0.93% hits; Potency, µM, inactives show max response, negative = inhibition, most hits filed as inhibitors; note: % is set by controls: 0 for no effect and ±100 for the full control effect
#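 Fluorescence polarization assay measuring small-molecule disruption of VDR binding to the coregulator peptide SRC2-3. Compounds were pin-transferred (23 nl) into the reagent mix and incubated 2 h at room temperature before reading.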
# VDR inh confirm – inhibits human vitamin D receptor, primary hit validation; VDR-coactivator inhibition assay, qHTS confirmation; Potency, µM, hits mostly inhibitors; shares compounds with VDR inh; 840 compounds, 89% hits; AID 602199
# VDR FP – blocks human VDR-coactivator binding in fluorescein assay | shares compounds with VDR inh | VDR-coactivator binding, fluorescein fluorescence polarization | Potency, µM (highest dose often 57.1 µM), for inactives: at the top dose activity change, negative = inhibition, actives largely listed as inhibitors | 840 compounds, 48% hits | AID 602200
# VDR bla reporter – confirmation of human vitamin D receptor inhibitors in reporter cells; shares compounds with VDR inh; VDR beta-lactamase reporter cells, FRET ratio; cells co-treated with VDR agonist LG190178; Potency, µM (top dose mostly 46.1 µM), for inactives: top-dose activity change, negative = inhibition, usual class: inhibitors; 840 compounds, 23% hits; AID 602202; note: % is set by controls: 0 for no effect and ±100 for the full control effect
# VDR viability – counter-screen for vitamin D receptor inhibitors: cytotoxicity; shares compounds with VDR inh; cytotoxicity counter-screen, cell viability, qHTS; Potency, µM (top dose mostly 48.3 µM), without a hit: top-dose activity change, negative = cytotoxicity, most hits filed as cytotoxic; 840 compounds, 18% hits; AID 602204;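 note: plate controls were DMSO for no effect and high-concentration cycloheximide for full effect; nearly all actives have a fitted effect of over 75% in size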
# The depositor's hits bear a star; ? = inconclusive; · = no result shown; [ ] = dose if it differs, or a comment. Calls come from the whole dose curve; as a rule, active = well fitted curve in the direction sought with a large enough effect; inconclusive = small, poorly fitted or top-dose-only effect, or another doubt; inactive = no such curve, though single readings can be large; an effect the other way counts as inactive or inconclusive. Potency is the fitted concentration of half-maximal effect.
SMILES,rTrxR1 inhibitor,Vif-A3G inh,Vif-A3F inh,TrxR1 substrate,VDR inh,VDR inh confirm,VDR FP,VDR bla reporter,VDR viability
O=C1NC(=O)C(=Cc2ccc(Sc3ccccc3)o2)C(=O)N1,?,?,-30.7%,2.2%[57.1 µM],39.8µM*,10.6*,?,?,?
CCOc1cc(C=C2C(=O)NC(=O)NC2=O)ccc1OCC(=O)N1CCOCC1,?,-1.1%,7.5%,-1.4%,?,·,·,·,·
O=C1NC(=O)N(Cc2ccc(F)cc2)C(=O)/C1=C/c1cccs1,17.8µM*,-15.5%,?,13.8%[57.1 µM],50.1µM*,11.9*,?,-12.4%,-37.6%
O=C(O)CCC(=O)NCCC1=c2ccccc2=N/C1=C\c1c(O)n(Cc2ccc(F)cc2)c(=S)[nH]c1=O,35.5µM*,-13.4%,-16.6%,6.2%,20µM*,5.97*,?,8.3%,21.7%
O=S(=O)(/C(=C\c1ccc(C(F)(F)F)cc1)c1nc2ccccc2[nH]1)c1ccccc1,4.47µM*,?,0.7%,-2.2%,14.1µM*,2.67*,?,5.17µM*,?
COc1ccc(/C=C/C(=O)c2c(O)n(CCC3=CCCCC3)c(=O)[nH]c2=O)cc1,6.6%,-3.3%,-5.1%,1.3%[57.1 µM],?,·,·,·,·
Cc1ccccc1N1C(=O)NC(=O)/C(=C\c2cnn(-c3ccccc3)c2)C1=O,?,-29.2%,-8.9%,6.3%,50.1µM*,10.6*,?,-4.0%,3.9%
CCN(CC)c1ccc(NC(=O)c2cccc(C)c2)cc1S(=O)(=O)Nc1ccccc1OC,1.3%,2.2%,-0.3%,-2.9%,50.1µM*,?,?,8.0%,-3.1%
O=[N+]([O-])/C=C/c1cn(Cc2ccc(Cl)cc2)c2ccccc12,?,?,-10.2%,-11.0%,25.1µM*,10.6*,?,?,?
CCn1c(C)cc(/C=C2\C(=O)NC(=O)N(c3ccccc3C)C2=O)c1C,0.5%,-0.2%,3.1%,-5.3%,6.4%,·,·,·,·
COc1cc(/C=N/n2cnnc2)ccc1OC(=O)N(C)C,-11.1%,-1.1%,1.9%,-4.2%,8.6%,·,·,·,·
CC[C@]1(O)CC[C@H]2[C@@H]3CCC4=CCCC[C@@H]4[C@H]3CC[C@@]21C,·,·,·,·,-19.6%,·,·,·,·
CC(=O)O[C@H]1[C@H]2[C@@H](OC(=O)Cc3ccccc3)[C@@H](C)C[C@]2(OC(C)=O)C(=O)/C(C)=C/[C@@H]2[C@H](CC[C@@]13CO3)C2(C)C,·,·,·,·,6.1%,·,·,·,·
COc1cc(/C=C/[N+](=O)[O-])ccc1OC(=O)c1cccnc1,?,-27.2%,?,3.0%,25.1µM*,6.7*,?,?,?
O=C(/C=C/c1ccc2c(c1)OCO2)c1c(O)n(CCC2=CCCCC2)c(=O)[nH]c1=O,-16.6%,-2.8%,-7.8%,-5.5%,?,5.62*,?,20.6µM*,-5.3%
O=C(O)CSCC(=O)N(Cc1ccccc1)c1nc(-c2ccccc2)c(-c2ccccc2)s1,14.0%,-1.7%,0.0%,2.6%,?,·,·,·,·
CCC(C)(C)NC(=O)C(NS(=O)(=O)c1cccs1)c1ccccc1 (configuration not stated),8.7%,-4.6%,-0.7%,-4.0%,19.6%,·,·,·,·
O=C1NC(=O)C(=Cc2cc(Cl)ccc2OCc2ccc(C(=O)O)cc2)C(=O)N1,10µM*,-1.3%,-0.5%,3.4%,50.1µM*,?,?,25.6%,19.0%

# Screens: PubChem, National Center for Advancing Translational Sciences (NCATS)
